Screening data as filed in PubChem.
Shown are actives, neighbours in structure and some others; about 6.3% of the full set was active somewhere.
RORg inh: inhibitors of mouse ROR gamma transcriptional activity | P51450 | hit rate 5.4% among 310,000 | Drosophila S2 Gal4-RORgamma UAS-luciferase reporter, 20 h | Potency, µM (doses to about 53.6 µM), for inactives: at the top dose activity change, negative = inhibition, most hits filed as inhibitors | AID 2551; note: % is set by controls: 0 for no effect and ±100 for the full control effect; nearly all actives have a fitted effect of over 60% in size
Target sequence (P51450 whole entry, looked up, the tested form may be a part): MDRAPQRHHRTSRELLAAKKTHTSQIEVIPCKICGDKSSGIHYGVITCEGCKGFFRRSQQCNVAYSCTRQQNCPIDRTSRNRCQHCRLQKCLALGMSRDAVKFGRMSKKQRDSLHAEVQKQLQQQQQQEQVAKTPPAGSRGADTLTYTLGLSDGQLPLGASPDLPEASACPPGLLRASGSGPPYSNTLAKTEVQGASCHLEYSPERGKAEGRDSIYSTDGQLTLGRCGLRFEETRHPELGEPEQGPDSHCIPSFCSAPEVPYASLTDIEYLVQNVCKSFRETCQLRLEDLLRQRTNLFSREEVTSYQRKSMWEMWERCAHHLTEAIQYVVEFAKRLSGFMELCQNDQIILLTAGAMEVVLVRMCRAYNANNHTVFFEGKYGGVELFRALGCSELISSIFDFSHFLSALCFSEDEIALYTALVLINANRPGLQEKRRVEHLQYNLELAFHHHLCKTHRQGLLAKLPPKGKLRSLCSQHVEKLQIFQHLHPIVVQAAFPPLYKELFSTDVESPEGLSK
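Schneider cells (Drosophila), stable Gal4 DBD–ROR gamma + UAS-luc; 1 hr cmpd preincubation; Cu2+ induction 700 uM final; 20 hr ambient; luminescence.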
VP16 counter: Gal4-VP16 reporter inhibition counter-screen; Drosophila S2 Gal4-VP16 UAS-luciferase, luminescence, 20 h; Potency, µM (titrated, usually from 53.6 µM), for the others: at the top dose activity, negative = inhibition, usual class: inhibitors; hit rate 3.5% among 310,000;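 note: Gal4-VP16 expression switched on by copper sulfate through the metallothionein promoter; % is set by controls: 0 for no effect and ±100 for the full control effect; nearly all actives have a fitted effect of over 50% in size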
ATXN2 expr inh: inhibitors of ATXN2 expression | Potency, µM (doses to about 57 µM), for the others: top-dose activity change, negative = inhibition, most hits filed as inhibitors | HEK-293 ATXN2-luciferase reporter, luminescence, 24 h | hit rate 0.72% among 360,000; note: % is set by controls: 0 for no effect and ±100 for the full control effect; nearly all actives have a fitted effect of over 55% in size
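qHTS (up to 57 uM final) was run with 24 h compound exposure of reporter cells at 37 °C. Each well was multiplexed: SteadyGlo luminescence measured ATXN2-luciferase expression after a fluorogenic Gly-Phe-AFC viability readout (25 uM final).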
TGFb SMAD3 inh: blocks TGF-b signaling; HepG2 CAGA-GFP TGF-b/SMAD3 reporter, GFP fluorescence, 18 h; TGF-beta stimulated, 500 pg/mL final; hit rate 1.2% among 410,000; AID 588855; Potency, µM (highest dose often 46.1 µM), for the others: at the top dose activity, negative = inhibition, most hits filed as inhibitors; note: % is set by controls: 0 for no effect and ±100 for the full control effect; nearly all actives have a fitted effect of over 65% in size
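HEPG2 CAGA-GFP, 1000 cells/well; 2 h settle, 37 C; cpd via pin tool; TGF-b 500 pg/mL final; 18 h, 37 C; GFP imaging ex488/em500-530; %Activity normalised to -TGF-b and +DMSO controls; CRC fit, curve class.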
HepG2 viability: HepG2 cytotoxicity, counter-screen for TGF-b inhibitors | HepG2 CAGA-GFP viability, ATP luminescence, 18 h | Potency, µM (titrated, usually from 46.1 µM), for the others: at the top dose activity change, negative = cytotoxicity, hits mostly cytotoxic | hit rate 0.76% among 410,000 | AID 588856
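CellTiter-Glo luminescence gave cytotoxicity after 18 hours at 37 degrees C. The cells were HepG2 CAGA-GFP in 1% FBS DMEM, stimulated with 500 pg/mL TGF-beta after compound addition. %Activity was normalised to no-cell wells (complete cell-killing) and DMSO (no toxicity), and curves were fitted and classified.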
S2 tox: reduces viability in counter-screen for ATXN expression inhibitors; Potency, µM (top dose mostly 56.7 µM), actives largely listed as cytotoxic; hit rate 0.49% among 400,000; S2 cells (HEK-293 line with an ATXN2-luciferase reporter) viability, CellTiter-Fluor protease fluorescence, 24 h; note: nearly all actives have a fitted effect of over 40% in size
* = called active by the depositor; i = inactive; ? = inconclusive; · = no result shown; ! = a repeat was not active; [ ] = dose if it differs, or a comment. Calls come from the whole dose curve; as a rule, active = well fitted curve in the direction sought with a large enough effect; inconclusive = small, poorly fitted or top-dose-only effect, or another doubt; inactive = no such curve, though single readings can be large; an effect the other way counts as inactive or inconclusive. Potency is the fitted concentration of half-maximal effect.

SMILES	RORg inh	VP16 counter	ATXN2 expr inh	TGFb SMAD3 inh	HepG2 viability	S2 tox
COc1cccc(CNC(=O)[C@@H]2CCCN2)c1	·	·	21%	·	·	i
Cn1c(-c2ccc(C(C)(C)C)cc2)n[nH]c1=S	3.2µM*	5.6µM*	43%	0%	-4%	i
NCC(=O)N[C@@H](CCCN=C(N)N)C(=O)NCC(=O)N[C@@H](CC(=O)O)C(=O)N[C@@H](CO)C(=O)N1CCC[C@H]1C(=O)O	3%	3%	·	·	·	·
COc1ccc(Cn2c(SCc3cc(C)ccc3C)nc3cc(OC)c(OC)cc3c2=N)cc1	34%	-6%	·	-4%	10µM*	·
Fc1ccccc1Cn1c(-c2ccccc2)nc2ccccc21	·	·	?	?	-68%	32µM*
O=[N+]([O-])c1cc(S(=O)(=O)N2CCCCCC2)ccc1F	5.6µM*	4.5µM*	?	?	-99%	·
O=C(Nc1nc(-c2ccncc2)cs1)c1ccco1	0%[10 µM]	4%	42%	-1%	-34%	i
O=S(=O)(c1cccc(Cl)c1)n1c(/C=C/c2ccccc2Cl)nc2ccccc21	·	·	·	?	10µM*	·
CC(C)(CCCCCCCCCCC(C)(C)CC(=O)O)CC(=O)O	-17%	-10%	·	·	·	·
Clc1nnc(NN=C2CCCC2)c2ccccc12	8.9µM*	?	10%	?	-34%	i
C/C(=N\Nc1nc(C)cc(-c2ccccc2)n1)c1ccccc1	3.5µM*	5µM*	-33%	-18%	-64%	i
CCC(=O)Nc1nc2ccc(S(C)(=O)=O)cc2s1	?	4%	13%	-5%	-14%	i
CNc1c(Cl)cc(/C=C2\C=Cc3ccccc32)cc1Cl	·	·	·	-17%	-38%	·
CCn1cc(C2=NCCO2)c2ccccc21	20µM*	-17%	1%	-15%	-23%	i
N=C(N)SCc1cn(-c2ccccc2)nc1-c1ccc(Br)cc1	11µM*	?	?	?	11µM*	?
Cc1ccc(NC(=O)CN2C(=O)c3ccccc3Sc3ncccc32)c(C)c1	·	·	-16%	-14%	2%	i
O=C(CC(=O)c1ccccc1)c1ccccc1	4µM*	7.9µM*	18%	1%	-44%	i
CN(C)c1ccc(C=NN2C(=O)CSC2=S)c(Cl)c1	·	·	·	10%	-7%	i
CC1CCCCC1NC(=O)/C(C#N)=C/c1ccccc1F (configuration not stated)	11µM*	11µM*	?	?	-71%	?
CC(C)C1=NN(C(=O)c2ccccc2)C(O)(C(C)(C)C)C1 (configuration not stated)	4.5µM*	?	-4%	?	1%	i
CCc1cc(C(N)=S)ccn1	17%	-4%	1%	6%	6%	i
CC1=C(C(=O)OC2CCCCCCC2)C(c2cc3c(cc2Br)OCO3)CC(=O)N1 (configuration not stated)	11%	-23%	?	?	16µM*	i
C=CCN=c1scc(C)n1/N=C/c1ccc(O)c(O)c1	18µM*	-3%	·	-21%	7%	?
CN(C)CCOc1ccc(-c2c(-c3ccccc3)sc3ccccc23)cc1	·	·	20µM*	?	-108%	?
O=C(NCc1n[nH]c(=S)n1Cc1ccccc1)c1ccccc1	?	4%	·	0%	2%	i
SMILES	RORg inh	VP16 counter	ATXN2 expr inh	TGFb SMAD3 inh	HepG2 viability	S2 tox
Cn1cc(CN(C(=O)Nc2ccccc2)C2CCCCC2)c2ccccc21	·	·	?	?	16µM*	?
COc1ccc(/C=C/C(=O)Nc2cccc(F)c2)cc1	·	·	43%	2%	-28%	i
CC1CCCN(c2ncnc3c2cnn3-c2ccccc2)C1 (configuration not stated)	?	5µM*	?	15%	-28%	i
CC1(C(=O)NS(=O)(=O)c2ccc(F)cc2F)CCN1C(=O)C1(c2ccc(Cl)cc2)CC1 (configuration not stated)	·	·	15%	-9%	3%	i
CCOC(=O)c1ccc(NC(=O)Cc2coc3cc4c(cc23)CCC4)cc1	?	-15%	-9%	?	-7%	i
Cc1nn(-c2nnc(C)c(=O)[nH]2)c(C)c1SCC(=O)Nc1ccc(C(C)C)cc1	1.1µM*	19%	9%	?	-10%	i
CC(O)(c1cccc(F)c1)c1nc(-c2cccc(C(F)(F)F)c2)cs1 (configuration not stated)	·	·	?	?	16µM*	?
COc1ccccc1-n1c(CCn2nc(C)c(Br)c2C)n[nH]c1=S	10µM*	?	-1%	?	2%	i
Cc1nn(CC(=O)N/N=C/c2cccs2)c(C)c1[N+](=O)[O-]	?	-27%	-3%	3%	4%	i
CN(C)CCCN(C(=O)c1ccc(Cl)s1)c1nc2cc3c(cc2s1)OCO3	0%	?	?	?	-95%	28µM*
COc1ccc(OC)c(C(c2c(O)nc(SC)[nH]c2=O)c2c(O)nc(SC)[nH]c2=O)c1	-32%	5%	5%	-11%	-1%	i
Cc1ccc(-c2ccnc(-n3ncc(C(=O)N4CCCCC4c4cccnc4)c3C3CC3)n2)o1 (configuration not stated)	·	·	·	·	·	i
COc1cccc(/C=N/NC(N)=S)c1OCc1cccc(Cl)c1	2.8µM*	4µM*	·	?	3%	i
CCC(=O)N1CCN(c2ccccc2NC(=S)NC(=O)c2cccc([N+](=O)[O-])c2)CC1	7.9µM*	?	·	-8%	-12%	i
O=C(CCCCn1c(=O)c2ccccc2n(Cc2ccccc2F)c1=O)NCc1ccc2c(c1)OCO2	·	·	5%	-2%	4%	i
NS(=O)(=O)c1ccc(N2CCCCS2(=O)=O)cc1	·	·	-17%	·	·	i
CC#CCOC(=O)c1c(C)nc2sc3c(c2c1N)CC[C@@H](O)C3	7.1µM*	?	·	-9%	-1%	·
COC(=O)/C=C1\NC(=O)C(C)S1 (configuration not stated)	0%	12%	-38%	0.56µM*	-24%	?
Cc1ccc(NC(=S)NCc2cccnc2)cc1	-2%	9%	15%	0%	-1%	i
COc1ccc(CNc2nc(-c3ccco3)nn2S(=O)(=O)c2ccc3ccccc3c2)cc1OC	·	·	-4%	3%	-8%	?
COC(=O)C[C@H]1c2cc(F)ccc2S(=O)(=O)N1C1CC1	·	·	·	-6%	2%	·
